Source: PubChem
PNC assembly inh: High Content Assay for Compounds that inhibit the Assembly of the Perinucleolar Compartment | PC3M PTB-GFP, PNC prevalence imaging, 16 h; stronger effect = lower value | activity change (PNC), negative = inhibition, % at 10 µM | 140,000 tested, 3.1% active;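 active = readout at or below -70, meaning at least 70% loss of cells showing the perinucleolar compartment, a nuclear body marking cancer cells; inconclusive = readout between -30 and a set limit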;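 note: plate controls were DMSO wells for no effect and camptothecin positive control wells for full effect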
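PC3M cells stably expressing PTB-GFP, 750–1000 cells/well, treated 16 h at 37 °C with compound (23 nl of library stock), in duplicate. After paraformaldehyde fixation and Hoechst stain, imaged at 20x; PNC prevalence scored by image analysis.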
IMPase Li cell: qHTS Assay for Identifying the Cell-Membrane Permeable IMPase Inhibitors: Potentiation with Lithium. Potency, µM (series often up to 59.4 µM), inactives show at the top dose activity, negative = IMPase inhibition, hits mostly inhibitors. 210,000 tested, 0.35% active. CHO-M1 cells, IP1 TR-FRET (IP-One), carbachol + lithium. AID 1457, 2008;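 note: IP1 builds up when IMPase is blocked and the TR-FRET signal falls; potency is the fitted concentration of half-maximal effect; plate controls were basal vehicle for no effect and high inhibitor control for full effect; nearly all actives have a fitted effect of over 50% in size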
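CHO-M1, 2000 cells/well, 16–30 h culture; cpd + low Li+, 30 min 37C; lysis with d2-IP1/Eu-anti-IP1 Ab, 10 min RT; TR-FRET 665/620 ratio and 620 channel; AC50 via Hill.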
IMPase inh: qHTS Assay for Identifying the Cell-Membrane Permeable IMPase Inhibitors; Inositol monophosphatase 1 (Rattus norvegicus), P97697; CHO-M1 cells, IP1 accumulation, HTRF TR-FRET ratio; inhibition (IP1 accumulation), % at 46.1 µM; 120,000 tested, under 10 active; AID 901, 2007; active = well fitted curve in the direction sought with a large enough effect in the signal ratio, not every such curve was filed as active; inconclusive = small, poorly fitted or top-dose-only effect, or a change in a side signal; inactive = no such curve, though single readings can be large or run the other way; the % refers to the signal ratio;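 note: cells stimulated with carbachol in lithium chloride buffer; plate controls were DMSO basal wells for no effect and reference inhibitor wells for full effect; higher means more IMPase inhibition seen as more IP1 and lower FRET ratio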
Target sequence (P97697 whole entry, looked up): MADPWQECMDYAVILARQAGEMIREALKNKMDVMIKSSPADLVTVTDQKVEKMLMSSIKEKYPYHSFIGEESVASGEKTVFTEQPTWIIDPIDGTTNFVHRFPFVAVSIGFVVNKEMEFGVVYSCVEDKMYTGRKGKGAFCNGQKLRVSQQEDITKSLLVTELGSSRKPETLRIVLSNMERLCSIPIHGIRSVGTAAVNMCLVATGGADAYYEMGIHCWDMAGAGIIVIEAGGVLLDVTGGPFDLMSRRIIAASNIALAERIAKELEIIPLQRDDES
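Seeded CHO-M1 cells were dosed with compound at up to 46 uM, stimulated with carbachol for 30 min, then lysed in IP-One detection reagents. Higher IP1 lowers the TR-FRET signal.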
15-hLO-2 inh: qHTS Assay for Inhibitors of 15-hLO-2 (15-human lipoxygenase 2); purified 15hLO-2, xylenol orange hydroperoxide absorbance; Potency, µM (series often up to 57.1 µM), for the others: top-dose activity change, negative = inhibition, most hits filed as inhibitors; 110,000 tested, 0.56% active; AID 881, 2007; note: potency is the fitted concentration of half-maximal effect; nearly all actives have a fitted effect of over 60% in size
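Screening format was qHTS against 50 nM purified 15hLO-2 in Hepes pH 7.5 with detergent. Activity follows hydroperoxide formation from 45 uM arachidonic acid, measured as 573:405 nm absorbance ratio of the ferric-xylenol orange complex.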
ALOX12 inhib: qHTS Assay for Inhibitors of 12-hLO (12-human lipoxygenase). purified 12-hLO, xylenol orange hydroperoxide absorbance. Potency, µM (highest dose often 57.1 µM), for inactives: top-dose activity change, negative = inhibition, hits mostly inhibitors. 150,000 tested, 0.12% active; note: potency is the fitted concentration of half-maximal effect; nearly all actives have a fitted effect of over 55% in size
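Hydroperoxide output read as Fe(III)-xylenol orange absorbance, 573-to-405 nm ratio, after 30 min reaction with 40 uM arachidonic acid. Enzyme: 150 nM purified human 12hLO, 15 min compound preincubation; 25 mM Hepes pH 7.0, room temperature.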
* = called active by the depositor; [ ] = remark or other dose. Shown is part of a subset that was picked to be rich in hits. Unless noted, calls come from the whole dose curve; as a rule, active = well fitted curve in the direction sought with a large enough effect; inconclusive = small, poorly fitted or top-dose-only effect, or another doubt; inactive = no such curve, though single readings can be large; an effect the other way counts as inactive or inconclusive. Unless noted, % is set by controls: 0 for no effect and ±100 for the full control effect.

`COc1cc2c(cc1OC)-c1c(OC)c(OC)c(OC)c3ccnc(c13)C2=O` gave PNC assembly inh -101*, IMPase Li cell 22% and ALOX12 inhib -1%.
Screening C[N+]1(C)CCc2cc3c(cc2[C@@H]1[C@@H]1OC(=O)c2c1ccc1c2OCO1)OCO3 returned IMPase inh 6, 15-hLO-2 inh 7% and ALOX12 inhib -4%.
`CCC(=Nc1ccc(OC)cc1OC)c1c(O)[nH]c(=O)[nH]c1=O` gave PNC assembly inh -96*, IMPase Li cell 2%[38.3 µM], IMPase inh 3, 15-hLO-2 inh -4% and ALOX12 inhib -6%.
For CO[C@@H]1CC=C2CCN3CCC4=C(CC(=O)OC4)[C@]23C1 the results were IMPase inh -1, 15-hLO-2 inh -5% and ALOX12 inhib -5%.
Screening CC[C@@H]1[C@@H]2Cc3ccc(O)cc3[C@@]1(CC)CCN2C returned IMPase Li cell 1%, 15-hLO-2 inh -3%[11.4 µM] and ALOX12 inhib 1%[11.4 µM].
CCCCN1C(=O)/C(=C/C=C/c2ccco2)C(=O)NC1=S was read as PNC assembly inh -88*, IMPase Li cell 1%, IMPase inh -6 and ALOX12 inhib inconclusive.
`Cc1nccc2c1[nH]c1ccccc12` gave IMPase Li cell -5%, IMPase inh -5, 15-hLO-2 inh 33% and ALOX12 inhib -5%.
`CCOP(=S)(OCC)N1CCOCCOCCN(P(=S)(OCC)OCC)CCOCCOCC1` gave IMPase Li cell 18%.
Screening CCCCn1c(O)c(C(CC)=NCCN2CCCCC2)c(=O)[nH]c1=O returned PNC assembly inh -89*, IMPase Li cell -6%[38.3 µM], IMPase inh 11, 15-hLO-2 inh 0% and ALOX12 inhib -7%.
`CCOc1ccc(-n2nc3c(=S)[nH]nc(C)c3c2C)cc1` gave PNC assembly inh -24, IMPase Li cell 5µM* and ALOX12 inhib 3%.
`Cc1cc(OC(=O)CCNC(=O)OC(C)(C)C)c2c3c(c(=O)oc2c1)CCC3` gave PNC assembly inh -109*, IMPase Li cell 9%[38.3 µM], IMPase inh 13, 15-hLO-2 inh -7% and ALOX12 inhib 3%.
O=c1ccc2cc(O[C@H]3OC(CO)C(O)C(O)C3O)c(O)cc2o1 (stereo partly specified) was read as IMPase Li cell 13µM*, 15-hLO-2 inh -10% and ALOX12 inhib -11%.
`CC12CN3CC(C)(CN(C1)C3c1cccs1)C2O` (stereo unspecified) gave PNC assembly inh -107*, IMPase Li cell 18%[38.3 µM], IMPase inh 6, 15-hLO-2 inh -4% and ALOX12 inhib 2%.
`NC(N)=Nc1ccc2[nH]c3c(c2c1)C[C@]1(O)[C@@H]2Cc4ccc(O)c5c4[C@]1(CCN2CC1CC1)[C@H]3O5` gave IMPase inh 20, 15-hLO-2 inh inconclusive and ALOX12 inhib inconclusive.
For Cc1c(N=Cc2c(O)n(Cc3ccco3)c(=O)[nH]c2=O)c(=O)n(-c2ccccc2)n1C the results were PNC assembly inh -82*, IMPase Li cell 31%[38.3 µM], IMPase inh 25, 15-hLO-2 inh -2% and ALOX12 inhib 4%.
`O=C(c1ccccc1)c1ccccc1N=Cc1c(O)[nH]c(=O)[nH]c1=O` gave IMPase Li cell 2%.
Nc1nc2c(ncn2[C@@H]2O[C@H](CO)[C@@H](O)[C@@H]2O)c(=[SH+])[nH]1.O=[N+]([O-])c1ccc(O)[c]([Hg])c1 was read as IMPase Li cell 23%.
For N[C@H](CCl)C(=O)O the results were IMPase inh -5, 15-hLO-2 inh -5% and ALOX12 inhib -3%.
For C=CCc1cc(C=C2C(=O)NC(=O)NC2=O)cc(OC)c1OCc1ccc(C(=O)O)cc1 the results were IMPase Li cell 2%.
For CCN(CC)C(=O)N[C@H]1C[C@H]2c3cccc4[nH]cc(c34)C[C@@H]2N(C)C1 the results were IMPase inh 8, 15-hLO-2 inh 12% and ALOX12 inhib 5%.
